# From the supplement of paper PMC8728848
# About 410 targets per protein were measured; listed, in parts, are those with the strongest signals and a random draw of the rest.
# Key:
# Assay in all cases: glycan array binding signal (z-score within array); higher = stronger binding
# Conditions in all cases: glycan notation: IUPAC condensed, linker removed
# [1] = molecular target: Fuc(a1-2)Gal6S(b1-4)Glc6S
# Method in brief: (§1)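 The binding signal is a Z-score computed within each array and averaged over linkers. Arrays of the same protein sequence at different concentrations or buffers were also averaged together. Data originate from 3228 arrays in the Consortium for Functional Glycomics database, kept only where the protein sequence was available.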
# [2] = molecular target: Fuc(a1-2)[Gal(a1-3)]Gal(b1-4)GlcNAc
# Method in brief: as §1
# [3] = molecular target: Fuc(a1-2)[GalNAc(a1-3)]Gal(b1-3)GlcNAc
# Method in brief: as §1
# [4] = molecular target: Fuc(a1-2)[GalNAc(a1-4)]Gal(b1-4)GlcNAc
# Method in brief: as §1
# Fuc(a1-3)GlcNAc = molecular target: Fuc(a1-3)GlcNAc
# Method in brief: as §1
# [5] = molecular target: Fuc(a1-3)[Gal(b1-4)]GlcNAc(b1-2)Man(a1-6)[Gal(b1-4)GlcNAc(b1-2)Man(a1-3)]Man(b1-4)GlcNAc(b1-4)GlcNAc
# Method in brief: as §1
# Fuc(a1-4)GlcNAc = molecular target: Fuc(a1-4)GlcNAc
# Method in brief: as §1
# [6] = molecular target: Gal(a1-3)[Gal(a1-4)]Gal(b1-4)GlcNAc
# Method in brief: as §1
# Gal(a1-4)Gal(b1-4)Glc = molecular target: Gal(a1-4)Gal(b1-4)Glc
# Method in brief: as §1
# [7] = molecular target: Gal(b1-4)GalNAc(a1-3)[Fuc(a1-2)]Gal(b1-4)GlcNAc
# Method in brief: as §1
# Gal(b1-4)Glc = molecular target: Gal(b1-4)Glc
# Method in brief: as §1
# Gal(b1-4)Glc6S = molecular target: Gal(b1-4)Glc6S
# Method in brief: as §1
# [8] = molecular target: GlcNAc(a1-3)Gal(b1-4)GlcNAc
# Method in brief: as §1
# [9] = molecular target: GlcNAc(a1-6)Gal(b1-4)GlcNAc
# Method in brief: as §1
# Neu5Ac(a2-3)Gal = molecular target: Neu5Ac(a2-3)Gal
# Method in brief: as §1
# [10] = molecular target: Neu5Ac(a2-3)Gal(b1-4)[Fuc(a1-3)]GlcNAc(b1-3)Gal(b1-4)GlcNAc
# Method in brief: as §1
# [11] = molecular target: Neu5Ac(a2-3)Gal(b1-4)[Fuc(a1-3)]GlcNAc(b1-6)[Gal(b1-3)]GalNAc
# Method in brief: as §1
# [12] = molecular target: Neu5Ac(a2-3)GalNAc(b1-4)GlcNAc
# Method in brief: as §1
# Neu5Ac(a2-6)Gal(b1-4)Glc = molecular target: Neu5Ac(a2-6)Gal(b1-4)Glc
# Method in brief: as §1
# [13] = molecular target: Neu5Ac(a2-6)Gal(b1-4)GlcNAc
# Method in brief: as §1
# [14] = molecular target: Neu5Ac(a2-6)Gal(b1-4)GlcNAc(b1-2)Man(a1-3)[Gal(b1-4)GlcNAc(b1-2)Man(a1-6)]Man(b1-4)GlcNAc(b1-4)GlcNAc
# Method in brief: as §1
# [15] = molecular target: Neu5Ac(a2-6)Gal(b1-4)GlcNAc(b1-2)Man(a1-3)[GlcNAc(b1-2)Man(a1-6)]Man(b1-4)GlcNAc(b1-4)GlcNAc
# Method in brief: as §1
# [16] = molecular target: Neu5Ac(a2-6)Gal(b1-4)GlcNAc(b1-2)Man(a1-3)[Neu5Ac(a2-6)Gal(b1-4)GlcNAc(b1-2)Man(a1-6)]Man(b1-4)GlcNAc(b1-4)GlcNAc
# Method in brief: as §1
# [17] = molecular target: Neu5Ac(a2-6)Gal(b1-4)GlcNAc(b1-2)Man(a1-6)[GlcNAc(b1-2)Man(a1-3)]Man(b1-4)GlcNAc(b1-4)GlcNAc
# Method in brief: as §1
# [18] = molecular target: Neu5Ac(a2-6)Gal(b1-4)GlcNAc6S
# Method in brief: as §1
# [19] = molecular target: Fuc(a1-2)Gal6S(b1-4)GlcNAc
# Method in brief: as §1
# [20] = molecular target: Fuc(a1-2)[Gal(a1-3)]Gal(b1-4)GlcNAc(b1-2)Man(a1-3)[Fuc(a1-2)[Gal(a1-3)]Gal(b1-4)GlcNAc(b1-2)Man(a1-6)]Man(b1-4)GlcNAc(b1-4)GlcNAc
# Method in brief: as §1
# [21] = molecular target: Fuc(a1-2)[GalNAc(a1-3)]Gal(b1-4)Glc
# Method in brief: as §1
# [22] = molecular target: Fuc(a1-3)[Gal(b1-4)]GlcNAc(b1-4)Gal(b1-4)[Fuc(a1-3)]GlcNAc
# Method in brief: as §1
# [23] = molecular target: Gal(a1-3)Gal(b1-3)GlcNAc(b1-2)Man(a1-3)[Gal(a1-3)Gal(b1-3)GlcNAc(b1-2)Man(a1-6)]Man(b1-4)GlcNAc(b1-4)GlcNAc
# Method in brief: as §1
# Gal(b1-3)Gal = molecular target: Gal(b1-3)Gal
# Method in brief: as §1
# [24] = molecular target: Gal(b1-3)Gal(b1-4)GlcNAc(b1-2)Man(a1-3)[Gal(b1-3)Gal(b1-4)GlcNAc(b1-2)Man(a1-6)]Man(b1-4)GlcNAc(b1-4)GlcNAc
# Method in brief: as §1
# [25] = molecular target: Gal(b1-3)[Fuc(a1-4)]GlcNAc(b1-2)Man(a1-3)[Gal(b1-3)[Fuc(a1-4)]GlcNAc(b1-2)Man(a1-6)]Man(b1-4)GlcNAc(b1-4)GlcNAc
# Method in brief: as §1
# [26] = molecular target: Gal(b1-4)GlcNAc(b1-2)Man(a1-3)Man(b1-4)GlcNAc(b1-4)GlcNAc
# Method in brief: as §1
# Gal3S(b1-3)GalNAc = molecular target: Gal3S(b1-3)GalNAc
# Method in brief: as §1
# Gal3S(b1-4)GlcNAc6S = molecular target: Gal3S(b1-4)GlcNAc6S
# Method in brief: as §1
# Gal3S6S(b1-4)GlcNAc = molecular target: Gal3S6S(b1-4)GlcNAc
# Method in brief: as §1
# Gal3S6S(b1-4)GlcNAc6S = molecular target: Gal3S6S(b1-4)GlcNAc6S
# Method in brief: as §1
# [27] = molecular target: GlcNAc(b1-2)Gal(b1-3)GalNAc
# Method in brief: as §1
# [28] = molecular target: GlcNAc(b1-2)Man(a1-3)[GlcNAc(b1-2)Man(a1-6)]Man(b1-4)GlcNAc(b1-4)GlcNAc
# Method in brief: as §1
# [29] = molecular target: GlcNAc(b1-2)Man(a1-3)[GlcNAc(b1-2)Man(a1-6)]Man(b1-4)GlcNAc(b1-4)[Fuc(a1-6)]GlcNAc
# Method in brief: as §1
# [30] = molecular target: GlcNAc(b1-3)Gal(b1-3)GalNAc
# Method in brief: as §1
# [31] = molecular target: GlcNAc(b1-3)[GlcNAc(b1-4)][GlcNAc(b1-6)]GlcNAc
# Method in brief: as §1
# [32] = molecular target: GlcNAc(b1-3)[GlcNAc(b1-6)]Gal(b1-4)GlcNAc
# Method in brief: as §1
# GlcNAc(b1-6)GalNAc = molecular target: GlcNAc(b1-6)GalNAc
# Method in brief: as §1
# Kdn(a2-3)Gal(b1-3)GalNAc = molecular target: Kdn(a2-3)Gal(b1-3)GalNAc
# Method in brief: as §1
# [33] = molecular target: Neu5Ac(a2-3)Gal(b1-3)GalNAc(b1-3)Gal(a1-4)Gal(b1-4)Glc
# Method in brief: as §1
# [34] = molecular target: Neu5Ac(a2-3)Gal(b1-3)[Fuc(a1-4)]GlcNAc
# Method in brief: as §1
# [35] = molecular target: Neu5Ac(a2-3)Gal(b1-4)GlcNAc6S
# Method in brief: as §1
# [36] = molecular target: Neu5Ac(a2-3)Gal(b1-4)[Fuc(a1-3)]GlcNAc(b1-3)GalNAc
# Method in brief: as §1
# [37] = molecular target: Neu5Ac(a2-3)Gal(b1-4)[Fuc(a1-3)]GlcNAc(b1-6)[Neu5Ac(a2-3)Gal(b1-3)]GalNAc
# Method in brief: as §1
# [38] = molecular target: Neu5Ac(a2-6)Gal(b1-4)GlcNAc(b1-3)Gal(b1-4)GlcNAc
# Method in brief: as §1
# [39] = molecular target: Neu5Ac(a2-6)GlcNAc(b1-4)GlcNAc(b1-4)GlcNAc
# Method in brief: as §1
# Neu5Ac(a2-8)Neu5Ac = molecular target: Neu5Ac(a2-8)Neu5Ac
# Method in brief: as §1
binder,measurement,setting,value
"SLR2P3F12 (Tachypleus tridentatus), TAL2_TACTR (protein) MEKGTPPTHDSDNWMGRAKKIGNGGWNQFQFLFFDPNGYLYAVSKDKLYKASPPQSDTDNWIARATEIGSGGWSGFKSLFFHPNGYLYAVHGQRLYKALPPVSNQD",glycan array binding signal (z-score),[1],-0.343
same,glycan array binding signal (z-score),[2],-0.417
same,glycan array binding signal (z-score),[3],0.556
same,glycan array binding signal (z-score),[4],2.01
same,glycan array binding signal (z-score),Fuc(a1-3)GlcNAc,-0.301
same,glycan array binding signal (z-score),[5],0.218
same,glycan array binding signal (z-score),Fuc(a1-4)GlcNAc,1.42
same,glycan array binding signal (z-score),[6],0.143
same,glycan array binding signal (z-score),Gal(a1-4)Gal(b1-4)Glc,-0.342
same,glycan array binding signal (z-score),[7],-0.208
same,glycan array binding signal (z-score),Gal(b1-4)Glc,2.75
same,glycan array binding signal (z-score),Gal(b1-4)Glc6S,-0.248
same,glycan array binding signal (z-score),[8],5.11
same,glycan array binding signal (z-score),[9],13.2
same,glycan array binding signal (z-score),Neu5Ac(a2-3)Gal,-0.415
same,glycan array binding signal (z-score),[10],-0.203
same,glycan array binding signal (z-score),[11],2.75
same,glycan array binding signal (z-score),[12],0.435
same,glycan array binding signal (z-score),Neu5Ac(a2-6)Gal(b1-4)Glc,-0.125
same,glycan array binding signal (z-score),[13],-0.317
same,glycan array binding signal (z-score),[14],-0.422
same,glycan array binding signal (z-score),[15],-0.235
same,glycan array binding signal (z-score),[16],0.131
same,glycan array binding signal (z-score),[17],1.27
same,glycan array binding signal (z-score),[18],0.194
"CREG (Mus musculus), O88668 (protein) MAARAPELARSLLAALLAPALVALLVSPASGRGGRDHGDWDVDRRLPPLPPREDGPRVARFVTHVSDWGSLATISTIKEVRGWPFADIISISDGPPGEGTGEPYMYLSPLQQAVSDLQENPEATLTMSLAQTVYCRNHGFDPQSPLCVHIMMSGTVTKVNKTEEDYARDSLFVRHPEMKHWPSSHNWFFAKLKISRIWVLDYFGGPKVVTPEEYFNVTLQ",glycan array binding signal (z-score),[19],-0.138
same,glycan array binding signal (z-score),[20],2.76
same,glycan array binding signal (z-score),[21],0.375
same,glycan array binding signal (z-score),[22],2.95
same,glycan array binding signal (z-score),[23],3.49
same,glycan array binding signal (z-score),Gal(b1-3)Gal,0.033
same,glycan array binding signal (z-score),[24],0.416
same,glycan array binding signal (z-score),[25],6.79
same,glycan array binding signal (z-score),[7],0.494
same,glycan array binding signal (z-score),[26],-0.442
same,glycan array binding signal (z-score),Gal3S(b1-3)GalNAc,0.036
same,glycan array binding signal (z-score),Gal3S(b1-4)GlcNAc6S,0.604
same,glycan array binding signal (z-score),Gal3S6S(b1-4)GlcNAc,1.52
same,glycan array binding signal (z-score),Gal3S6S(b1-4)GlcNAc6S,2.03
same,glycan array binding signal (z-score),[27],-0.651
same,glycan array binding signal (z-score),[28],0.15
same,glycan array binding signal (z-score),[29],3.8
same,glycan array binding signal (z-score),[30],3.22
same,glycan array binding signal (z-score),[31],2.23
same,glycan array binding signal (z-score),[32],-0.627
same,glycan array binding signal (z-score),GlcNAc(b1-6)GalNAc,-0.035
same,glycan array binding signal (z-score),Kdn(a2-3)Gal(b1-3)GalNAc,0.66
same,glycan array binding signal (z-score),[33],-0.096
same,glycan array binding signal (z-score),[34],-0.737
same,glycan array binding signal (z-score),[35],1.38
same,glycan array binding signal (z-score),[36],3.4
same,glycan array binding signal (z-score),[37],4.66
same,glycan array binding signal (z-score),[38],0.227
same,glycan array binding signal (z-score),[39],0.386
same,glycan array binding signal (z-score),Neu5Ac(a2-8)Neu5Ac,-0.211
